Drawing on ChEMBL document CHEMBL1201862, “PubChem BioAssay data set” (2004), this text covers IC90 for four compounds.

As a reminder, the IC90 is the concentration needed for an effect of 90%.

Each structure is given as a SMILES string. Measured potencies and affinities stand elsewhere. Some results are limits rather than exact numbers.

A short description of this assay: A High Throughput Confirmatory Assay used to Identify Novel Compounds that Inhibit Mycobacterium Tuberculosis in the absence of Glycerol using Purified and Synthesized Compounds (5). Format: functional.

Take `CCCc1cc(C(N)=S)ccn1`: the IC90 was > 100 µM (active).

With `Cc1cc(Br)ccc1NC(=O)c1cnc(N2CCN(c3ccccn3)CC2)c2ccccc12`, the IC90 was > 100 µM (active).

`CNC(=O)CSc1nc2ccccc2c(=O)[nH]1`: the IC90 is > 100 µM (active).

As to `Cc1[nH]c2ccccc2c1C(=O)COC(=O)c1ccc([N+](=O)[O-])s1`, the IC90 is > 68.8 µM (active).
